From PubChem
This excerpt belongs to a sample that is enriched for hits.
Sm TGR inh: qHTS Assay for the Inhibitors of Schistosoma Mansoni Peroxiredoxins; purified TGR, DTNB reduction, TNB absorbance 405 nm; Potency, µM (top dose mostly 114 µM), inactives show at the highest dose activity change, negative = inhibition, actives largely listed as inhibitors; 360,000 tested, 3% active; AID 485364, 2010; note: potency is the fitted concentration of half-maximal effect; % is set by controls: 0 for no effect and ±100 for the full control effect; nearly all actives have a fitted effect of over 60% in size
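First, TGR (20 nM dispensed) and NADPH were mixed with compound. Second, a 15 min room-temperature incubation followed. Third, further NADPH and then DTNB were added to start the reaction. Finally, TNB absorbance was monitored kinetically.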
Shiga toxin inh: A qHTS for Small Molecule Inhibitors of Shiga Toxin | 290,000 tested, 9.2% active | inhibition, % at 38.7 µM | Vero cells, Shiga toxin protein synthesis inhibition reporter; in the data active = inhibition mostly above about 28%, no sharp cut-off; inactive = mostly below about 43%; note: 0% is about no effect
CHX counter: Cycloheximide Counterscreen for Small Molecule Inhibitors of Shiga Toxin. max response, %. 300,000 tested, 12% active. cell reporter, cycloheximide protein synthesis inhibition counterscreen; in the data active = max response mostly above about 13%, no sharp cut-off; inactive = mostly below about 14%; note: read at 38.3 µM for the half of the compounds with a filed dose; 0% is about no effect
TbPYK inhibitor: qHTS of Trypanosoma Brucei Inhibitors; Potency, µM (titrated, usually from 76.8 µM), inactives show at the top dose activity, negative = inhibition, most hits filed as inhibitors; AID 624173, 2012; TbPYK enzyme, Kinase-Glo Plus ATP luminescence, 45 min; 410,000 tested, 0.12% active; pyruvate kinase (Trypanosoma brucei), Q57TT1; note: potency is the fitted concentration of half-maximal effect; % is set by controls: 0 for no effect and ±100 for the full control effect; nearly all actives have a fitted effect of over 50% in size
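Luminescent Kinase-Glo Plus end-point after 45 min room-temperature reaction of T. brucei pyruvate kinase started with 130 uM ADP (final). Buffer TEA 50 mM pH 7.2 with KCl, MgCl2, BSA, Tween-20; titration-based qHTS with fitted concentration-effect curves.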
Giardia FBPA inh: qHTS Assay for Inhibitors of Fructose-1,6-bisphosphate Aldolase from Giardia Lamblia; A8B2U2; purified Giardia FBPA; Potency, µM (top dose mostly 59.6 µM), inactives show at the top dose activity, negative = inhibition, most hits filed as inhibitors; 290,000 tested, 0.71% active; AID 2451, 2010; note: potency is the fitted concentration of half-maximal effect; % is set by controls: 0 for no effect and ±100 for the full control effect; nearly all actives have a fitted effect of over 55% in size
Target sequence (A8B2U2 whole entry, looked up): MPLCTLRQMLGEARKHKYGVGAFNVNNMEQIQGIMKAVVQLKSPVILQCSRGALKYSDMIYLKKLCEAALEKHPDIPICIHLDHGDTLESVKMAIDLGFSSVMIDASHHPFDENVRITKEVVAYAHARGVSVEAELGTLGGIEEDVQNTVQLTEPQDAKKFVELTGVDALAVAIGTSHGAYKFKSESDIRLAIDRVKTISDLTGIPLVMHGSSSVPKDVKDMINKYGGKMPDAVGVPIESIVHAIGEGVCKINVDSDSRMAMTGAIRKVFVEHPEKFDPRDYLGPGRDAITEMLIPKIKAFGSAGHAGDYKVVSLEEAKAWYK
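40 nM FBPA preincubated 10 min at RT with compound (up to 57.5 uM final), then substrate plus GAPDH/TPI/NAD/arsenate coupling and diaphorase/resazurin added. Fluorescence read after 20 min at RT, 525/598 nm.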
LmPK inh: qHTS Assay for Inhibitors of Leishmania Mexicana Pyruvate Kinase (LmPK). AID 1721, 2009. 290,000 tested, 0.37% active. Q27686. Potency, µM (highest dose often 57.5 µM), for inactives: at the highest dose activity change, negative = inhibition, most hits filed as inhibitors. purified LmPK, Kinase-Glo ATP luminescence, 1 h; note: potency is the fitted concentration of half-maximal effect; % is set by controls: 0 for no effect and ±100 for the full control effect
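Purified LmPK (0.1 nM) with 0.5 mM PEP and 0.1 mM ADP in imidazole buffer pH 7.2 with MgCl2/KCl, 1 h at room temperature. ATP formed was read by luciferase luminescence and normalized to no-enzyme and uninhibited controls.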
* hit, by the source's call; u = inconclusive; x = no result given; + = active, no number; ! = repeats disagree. Unless noted, calls come from the whole dose curve; as a rule, active = well fitted curve in the direction sought with a large enough effect; inconclusive = small, poorly fitted or top-dose-only effect, or another doubt; inactive = no such curve, though single readings can be large; an effect the other way counts as inactive or inconclusive.

SMILES | Sm TGR inh | Shiga toxin inh | CHX counter | TbPYK inhibitor | Giardia FBPA inh | LmPK inh
Cc1c(C(=O)N/N=C/c2ccncc2)no[n+]1[O-] | -1.3% | -2.8 | 20.7* | -19.1% | -12.7% | -11.0%
CN1CCN(Cc2nc(N)nc(Nc3ccc4c(c3)OCCO4)n2)CC1 | -3.3% | 60.2* | 30.3* | 5.2% | 14.4% | 1.5%
CC(=O)CSc1ncnc2c1cnn2-c1ccccc1 | -3.2% | 90.9* | 36.2* | -13.1% | 5.5% | 23.1%
CCc1ccc(/C=C2\Oc3cc(OS(C)(=O)=O)ccc3C2=O)cc1 | -5.7% | -6.6 | 14.1* | 0.1% | -3.4% | 0.9%
CCC/C=C(\CCC)C(NS(=O)(=O)c1ccc(C(F)(F)F)cc1)c1ccc(C(=O)OC)cc1 (configuration not stated) | x | x | x | x | -14.6% | x
COc1ccc2c(c1)CC/C(=C\c1ccc(C)o1)C2=O | 22.4µM* | 90.8* | 56.0* | -11.7% | -28.1% | -6.1%
CCOc1cccc2sc(N3CCN(C(=O)c4ccc5ncsc5c4)CC3)nc12 | 0.3% | x | x | 1.4% | x | x
Cc1cc(/C=N\NC(=O)COc2cccc3cccnc23)c(C)n1-c1ccc(Br)cc1 | 0.1% | -12.8 | -1.0 | -5.6% | -0.3% | -0.1%
O=C(Cc1ccccc1[N+](=O)[O-])Nc1ccc2c(c1)OCCO2 | 2.0% | 88.9* | 54.6* | -11.4% | -0.5% | -2.3%
CC(=O)Nc1ccc(OCc2cnc(Cl)s2)cc1 | x | 35.1 | 25.0* | 5.8% | 3.0% | -2.2%
CCCCNC(=O)c1ccc2c(c1)ncn2C1CCCC1 | -5.9% | 65.4 | 33.7* | -5.5% | 0.2% | 6.6%
Cc1cn2c(=O)cc(COC(=O)c3cccc(NC(=O)c4ccccc4Cl)c3)nc2s1 | 4.7% | x | x | -1.0% | x | x
COc1cc(C(=O)Nc2ccccn2)cc(OC)c1OC | -8.3% | -5.2 | -4.3 | -2.1% | -2.1% | -6.8%
CC(C)C(=O)Nc1cccc(NC(=O)c2cc3ccccc3o2)c1 | 4.8% | 42.2* | 54.0* | 0.1% | -16.2% | -14.8%
O=C(NC1CCCCC1)c1cc(S(=O)(=O)N2CCCCC2)ccc1N1CCOCC1 | -5.2% | x | x | -7.6% | x | x
Cc1ccc(SCCc2cc[n+](CC(=O)c3ccccc3)cc2)cc1 | 2.6% | 125.2* | 51.0* | 0.1% | -24.1% | 13.3%
O=C(NC(c1ccc(Cl)cc1)c1c(O)ccc2ccccc12)c1ccccc1 (configuration not stated) | -1.1% | -4.0 | 33.2* | 2.4% | -8.4% | -0.1%
Nc1cc(N)nc(SCc2ccccc2)n1 | 8.7% | 53.2* | 40.8* | 2.2% | 1.0% | -0.5%
O=C(COc1ccc(Cl)cc1Cl)NC(=S)Nc1ccccc1C(=O)O | 1.7% | 34.8* | 22.6* | x | -4.8% | 1.3%
Cc1nn(CC(=O)Nc2ccc3c(c2)nc2n3CCOC2)c(=O)c2ccccc12 | 5.6% | -6.5 | 2.5 | 12.0% | 0.3% | -0.9%
O=C(CSc1nc(-c2ccccc2F)nc2cc(=O)[nH]n12)Nc1cccc(C(F)(F)F)c1 | 3.3% | x | x | -0.1% | x | x
Cc1cc(C)cc(NC(=O)Cc2csc(COc3cccc(C)c3)n2)c1 | 0.6% | x | x | -0.2% | x | x
Cc1ccc(/C=C2\C(=O)Nc3ccccc32)o1 | 25.1µM* | 21.1 | 17.5* | u | -22.4% | -16.8%
O=C(NCC(c1cccnc1)N1CCN(c2ccccc2F)CC1)C(=O)Nc1ccc(F)cc1F (configuration not stated) | -2.1% | x | x | -3.0% | x | x
CCC(C)NC(=O)C1CCN(S(=O)(=O)c2cc([N+](=O)[O-])ccc2Cl)CC1 (configuration not stated) | 8.1% | -6.1 | 1.0 | 0.3% | 2.6% | 9.8%
SMILES | Sm TGR inh | Shiga toxin inh | CHX counter | TbPYK inhibitor | Giardia FBPA inh | LmPK inh
O=C(N/N=C/c1cccs1)c1cc(-c2ccc(Cl)s2)[nH]n1 | -1.7% | 4.7 | 7.1 | 3.8% | -2.7% | 2.8%
CS(=O)(=O)Nc1cc2occ(NC=O)c(=O)c2cc1Oc1ccccc1 | x | x | x | -1.6% | x | x
COc1ccc(Oc2ncc3nc(-c4cn(C)c5ccccc45)c(=O)n(C4CC4)c3n2)cc1 | x | x | x | x | -2.8% | x
Cc1ccc(N=Nc2c(C)[nH]n(-c3ccccc3)c2=O)cc1Br | 3.4% | 16.9 | 4.9 | 4.7% | u | 5.5%
S=C(Nc1ccc(Oc2ccccc2)cc1)N1CCOCC1 | -5.6% | 25.1 | 12.3* | 1.2% | 13.3% | -2.1%
COC(=O)c1cc2c(=O)c3ccccc3oc2nc1/C=C/N(C)C | -3.3% | 56.7 | 18.8* | 0.4% | 0.5% | 4.7%
Cc1ccc(-c2cc(C(=O)NCCN3CCOCC3)c3ccccc3n2)o1 | 44.7µM* | -6.4 | -0.9 | -10.5% | -0.2% | -2.7%
CC(=O)c1ccc(NC(=S)Nc2ccc(Br)c(Cl)c2)cc1 | 22.4µM* | -3.9 | -1.2 | -3.4% | -17.5% | 1.7%
COC(=O)c1sc2nc(-c3ccco3)ccc2c1N | 2.82µM* | 93.1* | 68.4* | u | -11.3% | -22.0%
CNC(=O)C1CC(=O)N(c2ccc(OCC(=O)NCc3ccccc3)cc2)C1 (configuration not stated) | 2.2% | -11.8 | 3.7 | 0.0% | 1.7% | -3.2%
COc1ccc(-c2cc(C(F)(F)F)nc(S(=O)(=O)CCC(=O)N3CCOCC3)n2)cc1 | 28.2µM* | -10.3 | 1.4 | 8.8% | 5.4% | 1.9%
O=C(NCc1ccco1)c1ccc2nc([C@@H]3O[C@H](CO)[C@H](O)[C@H](O)[C@H]3O)[nH]c2c1 | x | x | x | 0.9% | x | x
COc1ccc(NC(=O)Cn2c(=O)n(CCC(=O)NCc3ccccc3OC)c(=O)c3ccccc32)cc1Cl | 2.3% | x | x | 0.8% | x | x
CCOC(=O)N(C)c1c(CC)nc2c(OCc3cc(Cl)cc(Cl)c3)cccn12 | x | x | x | 3.2% | x | x
COCCn1c(SCC(=O)Nc2cc(Cl)ccc2OC)nc2c([nH]c3ccccc32)c1=O | 2.3% | x | x | -0.2% | x | x
Cc1ccc(/C=C(\C#N)C(=O)Nc2ccccn2)o1 | x | 57.7 | 28.4* | -8.1% | -0.9% | u
COc1ccccc1Cc1nc(-c2cccnc2)no1 | 30.1% | 55.4* | 36.9* | -3.4% | 4.8% | 1.1%
CCC(CC)C(=O)c1c[nH]c(C(=O)NCc2ccc(F)cc2)c1 | 2.7% | -2.2 | -4.1 | 4.1% | 0.5% | 1.5%
CC[n+]1c(/C=C/c2ccc(N(C)C)cc2)ccc2ccccc21 | u | + | 24.1* | u | -5.2% | u
O=C(CC(=O)Nc1ccccc1F)Nc1ccc2nc3n(c(=O)c2c1)CCCCC3 | -1.3% | x | x | -4.8% | x | x
C=CCc1cccc(C=Nc2cccn3cc(-c4ccccc4)nc23)c1O | -0.4% | 69.1* | 31.8* | -5.8% | -22.3% | -24.5%
O=C(Nc1ccc(F)cc1)C1CCN(S(=O)(=O)c2cccc3nonc23)CC1 | 2.1% | -15.5 | 1.1 | -2.5% | -1.0% | 3.6%
Cc1ccc(NC(=O)CSC2=C(C#N)C(c3ccco3)C3=C(CCCC3=O)N2)cc1 (configuration not stated) | -25.9% | 32.3 | 18.6* | 1.5% | u | 3.8%
O=C(CSc1cccc2cccnc12)N/N=C/c1ccc(O)cc1 | -0.3% | -13.0 | -2.4 | -2.5% | -28.0% | 0.8%
